Assay results published in PubChem BioAssay AID651899 (Broad Institute, 2012).
Results with a measured potency or affinity are listed apart. Active and inactive are the calls of the source. How the calls were made is not given here.

experiment: cytotoxicity in HEK293 cells, dose response, cytotoxicity control, cell-based, plate reader, cherry-pick (AID 651899); conditions: series mostly up to 26 µM;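 further: cells exposed to compound for 48 hours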

Row | SMILES | outcome
1 | C[C@@H]1CN([C@@H](C)CO)C(=O)Cc2cc(NC(=O)Cn3cnnn3)ccc2O[C@H]1CN(C)Cc1ccc2c(c1)OCO2 | inactive
2 | COc1ccc(F)cc1C(=O)C1CCCN(C(=O)c2ccc(C(C)=O)s2)C1 (stereo unspecified) | inactive
3 | O=C(C[C@@H]1C[C@H]2c3cc(NC(=O)c4cccnc4)ccc3O[C@H]2[C@@H](CO)O1)NCc1cc(F)ccc1F | inactive
4 | COCCNC(=O)C[C@@H]1CC[C@@H]2[C@@H](COc3ccc(NC(=O)Nc4cccc(F)c4)cc3C(=O)N2C)O1 | inactive
5 | COC(=O)c1c(C(=O)OC)c(-c2ccccc2)n2c1CS(=O)C2 (stereo unspecified) | inactive
6 | CCOC(=O)c1c(C)[n+](-c2ccc(C)cc2)c(CC)c2cc(OC)c(OC)cc12 | inactive
7 | O=C(CSc1n[nH]c(-c2cccnc2)n1)Nc1ccnc2ccccc12 | inactive
8 | C#CCSc1nnc(-c2sc(-c3ccccc3)nc2C)n1C | inactive
9 | O=C(O)CN1C(=O)/C(=C\c2cc(Br)ccc2OCc2ccc([N+](=O)[O-])cc2)SC1=S | inactive
10 | CNC(=O)C[C@H]1CC[C@@H]2[C@H](COC[C@@H](O)CN2C(=O)Nc2ccc3c(c2)OCO3)O1 | inactive
11 | Cc1ccc(/C=C(\CCC(=O)O)c2nc3ccccc3s2)cc1[N+](=O)[O-] | inactive
12 | Cc1ccc(-c2nnc(N3CCN(C(=O)CSc4ncn[nH]4)CC3)c3ccccc23)cc1 | inactive
13 | Cc1nc2nc(SCC(=O)N3CCOCC3)nn2c(C)c1Cc1c(F)cccc1Cl | inactive
14 | CCN1[C@H](C(=O)NCc2ccccc2)[C@@H](CO)[C@@H]2Cn3c(ccc(-c4cccnc4)c3=O)[C@@H]21 | inactive
15 | Cc1ccc(-n2ncc3c2CC(C)(C)CC3NC(=O)CCc2cccnc2)cc1 (stereo unspecified) | inactive
16 | Cc1cc(C)n2nc(C(=O)Nc3cccnc3)nc2n1 | inactive
17 | CC1Cc2nc(SCC(=O)N3CCOCC3)n(-c3ccccc3)c(=O)c2S1 (stereo unspecified) | inactive
18 | CCN(CC)c1ccc2cc(C(=O)c3cccs3)c(=O)oc2c1 | inactive

Row | SMILES | outcome
19 | COc1ccc(Cc2c(-c3ccc(OC)c(OC)c3)nc3ccc(C)cn23)c(C)c1 | inactive
20 | COc1ccccc1-c1cc(C(F)(F)F)nc(S(=O)(=O)CCCC(=O)O)n1 | inactive
21 | Clc1ccc(CSc2nnc(-c3cccnc3)o2)cc1 | inactive
22 | CCOC(=O)CNC(=O)c1sc2ncnc(N3CCc4ccccc4C3)c2c1C | inactive
23 | CCc1c(C)nc2ncnn2c1Nc1ccc(C#N)c(Cl)c1 | inactive
24 | O=C(c1cccc(F)c1)N1CC[C@@H]2[C@H]1c1cc(-c3cccc(F)c3)ccc1N[C@@H]2CO | inactive
25 | CCn1c(=O)c(=O)n(CC)c2cc(S(=O)(=O)Nc3cc(C)ccc3C)ccc21 | inactive
26 | CC(C)n1c(N2CCN(C(=O)c3cccs3)CC2)nc2ccccc21 | inactive
27 | CCN(CC)S(=O)(=O)c1ccc(NC(=O)c2ccc(Cl)nc2)cc1 | inactive
28 | COCCNC(=O)C[C@H]1CC[C@@H]2[C@H](COc3ccc(NC(=O)Nc4cccc(F)c4)cc3C(=O)N2C)O1 | inactive
29 | C[C@@H]1CN([C@@H](C)CO)C(=O)c2cc(C#Cc3cccnc3)cnc2O[C@H]1CN(C)S(C)(=O)=O | inactive
30 | CCOc1ccc(C(=O)Nc2cc3c(cc2N2CCCC2)n(CC)c(=O)n3CC)cc1OCC | inactive
31 | CC(=O)N1CC[C@@H]2[C@@H](CO)N(C)c3ccc(-c4cccc(F)c4)cc3[C@@H]21 | inactive
32 | O=C(Nc1cccnc1)c1ccc(Oc2ccccc2)cc1 | inactive
33 | CCCOc1ccc2c3c(c(=O)oc2c1OCCC)CCC3 | inactive
34 | Cc1cc(NC(=O)CN(C)S(=O)(=O)c2cnc[nH]2)ccc1Br | inactive
35 | O=C(Nc1ccc(F)cc1)NC1CCN(Cc2nnnn2Cc2ccco2)CC1 | inactive
36 | Cn1ncc2cc3c(Nc4ccc(Cl)cc4)cccc3nc21 | inactive
